A selection: hits, their analogues and other compounds. The true share with any hit is near 1.3%.
HTR5A ag ctr – HTR5A agonism, opioid heterodimer counter-screen; P47898; HTR5A agonist assay, luminescence, cell-based; activation, % at 9.3 µM; hit rate 0.61% among 340,000; AID 504692; in the data active = activation mostly above about 9.5%, no sharp cut-off; inactive = mostly below about 7.6%;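 note: 0% = cells with vehicle only and 100% = reference agonist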
Target sequence (P47898 whole entry, looked up): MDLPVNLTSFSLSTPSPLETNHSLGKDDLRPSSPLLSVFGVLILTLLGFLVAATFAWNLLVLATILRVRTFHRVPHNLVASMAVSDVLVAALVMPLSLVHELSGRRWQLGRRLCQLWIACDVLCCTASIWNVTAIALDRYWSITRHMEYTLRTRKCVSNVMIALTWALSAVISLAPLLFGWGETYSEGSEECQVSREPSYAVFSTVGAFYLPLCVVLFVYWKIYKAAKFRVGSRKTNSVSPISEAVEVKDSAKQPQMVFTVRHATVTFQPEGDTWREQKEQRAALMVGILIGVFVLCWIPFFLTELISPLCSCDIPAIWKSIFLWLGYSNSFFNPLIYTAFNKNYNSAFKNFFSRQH
Yeast superoxide – caloric restriction mimetics inhibiting age-related superoxide in yeast; S. cerevisiae aged cells, superoxide DHE fluorescence; hits give low values; superoxide response (% of plate mean), % at 10 µM; hit rate 0.18% among 330,000;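 active = superoxide response under a set limit, about three screen SD below normal, cut at about 65% in these data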;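 note: yeast aged for seven days with compound at 30 °C before DHE staining; 100% = average MFI of all compound-treated wells on the plate with controls excluded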
MOR-DOR ag-1 – agonists of human mu-delta opioid receptor heterodimerization | P35372+P41143 | cells, OPRM1-OPRD1 heterodimerization, luminescence | activation, % at 9.3 µM | hit rate 0.3% among 340,000;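 note: 0% = vehicle-treated cells and 100% = reference agonist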
HTR5A inv ag – counter-screen for OPRM1-OPRD1 inverse agonists: human HTR5A inverse agonism. inhibition, % at 9.3 µM. HTR5A cell line, luminescence. hit rate 0.083% among 340,000; in the data active = inhibition mostly above about 23%, no sharp cut-off; inactive = mostly below about 18%;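 note: 0% = cells with DMSO and 100% = no-cell wells with DMSO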
PvdQ inh – blocks Pseudomonas aeruginosa PvdQ acylase activity; purified PvdQ acylase, fluorescence plate reader; inhibition, % at 10 µM; hit rate 0.063% among 340,000; AID 488965; in the data active = inhibition above about 30%, passing the limit was not always enough;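 note: 0% = vehicle neutral wells and 100% = reference inhibitor wells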
MOR-DOR inv ag – inverse agonist of human OPRM1-OPRD1 heterodimerization. P35372+P41143. cell-based MOR-DOR heterodimer luminescence, inverse agonism. inhibition, % at 9.3 µM. hit rate 0.21% among 340,000. AID 504357; in the data active = inhibition above about 22%, passing the limit was not always enough;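 note: 0% = cells with DMSO and 100% = wells without cells with DMSO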
MOR-DOR ag-2 – promotes OPRM1-OPRD1 heterodimerization in HTR5A counter-screen; shares compounds with HTR5A ag ctr; AID 504913; activation, % at 9.3 µM; U2OS counter-screen cells, complementation luminescence, 3 h; hit rate 13% among 800
HTR5A ag confirm – HTR5A (human) agonism, confirmation. hit rate 17% among 800. shares compounds with HTR5A ag ctr. activation, % at 9.3 µM. AID 504915. HTR5A agonist cell assay, luminescence; in the data active = activation above about 17%;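 note: 0% = cells with vehicle only and 100% = full reference agonist response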
Numbers without * were called inactive; / = not tested or not shown; ! = not confirmed by another sample. Cut-off read from the data, not from the text of the source, unless noted: active = activation above about 18%; inactive = the rest.

SMILES	HTR5A ag ctr	Yeast superoxide	MOR-DOR ag-1	HTR5A inv ag	PvdQ inh	MOR-DOR inv ag	MOR-DOR ag-2	HTR5A ag confirm
Cc1ccc(S(=O)(=O)c2nc(S(C)(=O)=O)sc2N2CCOCC2)cc1	1	92	-2	-1	-6	8	/	/
O=C(NCCc1c[nH]c2ccccc12)C1CCN(c2nnc(N3CCCC3=O)s2)CC1	42*	102	-2	-118	0	8	2	47*
O=C1C(C=NCCCN2CCCC2=O)=C(O)c2ccccc21	18*	101	-1	-7	-10	4	28*	13
Cc1ccc(OCCn2c(C)c(/C=N/n3cnnc3)c3ccccc32)cc1	21*	107	0	-31	-9	-1	10	-1
Cc1nc2cc(NC(=O)N3c4ccccc4CC3C)ccc2n1C (stereo unspecified)	22*	92	-3	-58	1	14	1	24*
O=C(O)c1ccccc1OCCN1CCCC1=O	-1	101	-1	6	-29	7	/	/
Cc1ccc(C2=NN(C(=O)CCl)C(c3cccs3)C2)o1 (stereo unspecified)	16*	96	9	-41	-20	-48	21*	17*
O=C(CN1C(=O)NC2(CCCCCCC2)C1=O)NCc1ccc(Cl)cc1	0	101	-3	1	-11	10	/	/
CCC(C)(C)C1CCC2(CC1)NC(=O)N(CC(=O)NCCc1c[nH]c3ccccc13)C2=O (stereo unspecified)	19*	88	1	-52	-13	-4	2	8
O=C(Nc1cccc(C(F)(F)F)c1)C1CCCCC1	6	111	4	-17	-4	-20	/	/
O=C(NNC(=S)Nc1ccccc1)c1cccc(Br)c1	18*	103	-4	-45	-14	24	-1	4
COc1cc2nc(N3CCNCC3)nc(N)c2cc1OC	1	87	-2	-30	7	8	/	/
O=C(C[C@@H]1C/C=C\CC[C@H](Cc2ccc(F)cc2)C(=O)OC[C@@H]2CCCN2C1=O)NCCO	4	90	-2	-1	-7	12	/	/
COc1cccc(-c2sc3ccccc3c2-c2ccc(OCCN3CCCCC3)cc2)c1	17*	103	7	-75	-14	-37	10	6
CCOc1ccccc1N(CC(=O)NCCSc1ccccn1)S(=O)(=O)c1ccc(C)cc1	30*	106	1	-88	-9	-7	10	6
Cn1cc([N+](=O)[O-])c(C(=O)N2CCN(Cc3ccc4c(c3)OCO4)CC2)n1	13	91	-3	-31	16	15	/	/
CCn1c(C)nc2cc(C(=O)N/N=C/c3ccc(OC)c(O)c3)ccc21	14*	107	0	-27	-9	-1	0	-1
O=C(Cc1cccc(NC(=O)C2CCCN(C(=O)C3CC3)C2)c1)Nc1ccc(C(=O)N2CCOCC2)cc1 (stereo unspecified)	3	/	1	-9	-16	-6	/	/
Cc1cccc(NC(=O)c2cc(-c3cc(Cl)ccc3O)n[nH]2)c1	0	99	4	-1	-4	-19	/	/
COc1cccc(S(=O)(=O)NCc2ccc(C(=O)Nc3cccc(Cl)c3)cc2)c1	19*	72	6	-46	-12	-27	-3	-1
CCOC(=O)c1cc2sc(C)cc2n1CC(=O)NCc1ccc(F)cc1	20*	130	8	-22	-8	-47	3	5
CCSc1nnc(-c2ccc(S(=O)(=O)N3CCCC3)cc2)n1C	2	90	-1	-12	-5	6	/	/
CC1(C)CC(n2c(NCCO)nc3c(c2=O)C2(CCCC2)Cc2ccccc2-3)CCO1 (stereo unspecified)	23*	119	4	-60	3	-26	1	0
COc1ccc(CNC(=O)CN(CC2CCCO2)C(=O)CNS(=O)(=O)c2ccccc2)cc1 (stereo unspecified)	17*	104	-2	-51	0	12	4	3
COc1ccc(CNC(=O)CN(C)Cc2ccc(C(C)(C)C)cc2)cc1	0	94	0	1	5	-1	/	/
SMILES	HTR5A ag ctr	Yeast superoxide	MOR-DOR ag-1	HTR5A inv ag	PvdQ inh	MOR-DOR inv ag	MOR-DOR ag-2	HTR5A ag confirm
N#Cc1cc(N)c(Nc2ccccc2)cc1C#N	-2	86	-1	-24	9	4	/	/
Cc1ccc(S(=O)(=O)N2CCOC2CNC(=O)C(=O)NCCc2c[nH]c3ccccc23)cc1 (stereo unspecified)	54*	91	0	-118	-12	-1	0	-2
O=C(NCCc1c[nH]c2ccccc12)C(=O)NCC1OCCCN1S(=O)(=O)c1ccc(F)cc1 (stereo unspecified)	16*	102	-1	-59	-4	8	4	24*
OC(CN1CCN(c2cccc(Cl)c2)CC1)c1ccc(F)cc1 (stereo unspecified)	19*	97	7	-72	2	-32	7	27*
COc1ccc(CNC(=O)c2ccc3nccnc3c2)cc1	19*	87	-2	-49	-4	10	1	-1
Cc1cc(NC(=O)CSc2nc(-c3ccc(Cl)cc3)cs2)no1	20*	85	6	-53	-15	-31	2	6
O=C(Nc1ccncc1)C1CCN(S(=O)(=O)c2ccc(Cl)c(C(F)(F)F)c2)CC1	0	94	-1	0	3	3	/	/
COc1cccc(Nc2nc(CC(C)=O)ns2)c1	19*	105	-2	-51	-12	10	0	2
CC1Sc2ccc(S(=O)(=O)CCC(=O)NC(C)c3ccccc3)cc2NC1=O (stereo unspecified)	1	125	-2	-3	4	12	/	/
COc1ccc(OCc2n(CC(=O)OC3CC(C)CCC3C(C)C)c3ccccc3[n+]2C)cc1 (stereo unspecified)	21*	95	3	-58	9	-17	4	7
COc1ccccc1N1CCN(S(=O)(=O)CCNC(=O)C2CCCCC2)CC1	2	104	-1	-31	12	3	/	/
C=CCN(c1ccccc1)S(=O)(=O)c1cccc(C(=O)N2CC(C)CC(C)C2)c1 (stereo unspecified)	1	97	6	-25	-7	-34	/	/
Cc1cccc(C)c1NC(=O)CNC(=O)c1ccc(N2CCCC2=O)cc1	1	91	-6	3	-16	21	/	/
COc1ccc(-c2cc(=O)oc3cc(OC(C)C(=O)NCCCn4ccnc4)ccc23)cc1 (stereo unspecified)	-5	124	-2	12	-9	12	/	/
O=C(NCCn1cccn1)C1CCC(=O)N(CC2CCCCC2)C1 (stereo unspecified)	25*	94	-4	-61	-15	19	1	-1
CCCCCCCCCCCCCCCC[n+]1cccc2ccccc21	20*	137	15	-36	7	-74	494*	7
